Results from the supplement of paper PMC10849652.
About 8,800 targets were measured; listed, in parts, are those with a hit and a random draw of the rest. About 0.5% of all pairs of compound and target were hits. Unmarked numbers belong to inactive results.

Assays:
Test in all cases: log2 fold change, soluble protein after heating vs DMSO (PISA); higher = thermal stabilisation; K562 lysate, 10 uM; active = over 0.2 and 3.5 SD of the protein, either way, in both replicates (recomputed)
erlotinib = compound: C#Cc1cccc(Nc2ncnc3cc(OCCOC)c(OCCOC)cc23)c1 [erlotinib]
Outline: (§1)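 K562 pellets were dounce-homogenised in PBS pH 7.4 containing 1 mM MgCl2, and the crude extract, at 1 mg/mL protein, was exposed to 10 μM compound for 30 min. Aliquots were heated for 3 min across 48°C-58°C, pooled, brought to 0.5% NP-40 at 4°C and spun at 21,000xg for 90 min, with the supernatant taken as soluble protein. TMTpro 16plex LC-MS/MS with equalised channel sums quantified that protein. Values are log-two fold changes in thermal stability relative to solvent controls, taken from duplicates.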

[1] = compound: C/C(=N\NC(=O)C1=CC(=CC=C1)S(=O)(=O)N2CCOCC2)/C3=C(C=CC(=C3)Cl)O
Outline: as §1

[2] = compound: C1=CC(=CC=C1C2=NC3=C(N2)C=C(C=C3)C(=O)N)OC4=CC=C(C=C4)Cl
Outline: as §1

[3] = compound: C1=CC2=C(C=CC(=C2)/C=C\3/C(=O)NC(=NCC4=CC=CS4)S3)N=C1
Outline: as §1

[4] = compound: C1=CC2=NC=CN=C2C=C1/C=C/3\C(=O)NC(=O)S3
Outline: as §1

[5] = compound: C1=CC=C(C=C1)C2=NC(=C(N2)C3=CC=NC=C3)C4=CC(=C(C=C4)Cl)O
Outline: as §1

[6] = compound: C1=CC=C2C(=C1)C3=NNC4=CC=CC(=C43)C2=O
Outline: as §1

[7] = compound: C1CCN(C1)C(=O)NC2=CC=CC(=C2)NC3=NC=C(C(=N3)NCCC4=CN=CN4)Br
Outline: as §1

[8] = compound: C1CN(CCC1(CC2=CC=C(C=C2)Cl)N)C3=NC=NC4=C3C=CN4
Outline: as §1

IRAK-1-4 Inhibitor I = compound: C1COCCN1CCN2C3=CC=CC=C3N=C2NC(=O)C4=CC(=CC=C4)[N+](=O)[O-] [IRAK-1-4 Inhibitor I]
Outline: as §1

Sequence of UniProt Q99828 (Q99828 whole entry, looked up): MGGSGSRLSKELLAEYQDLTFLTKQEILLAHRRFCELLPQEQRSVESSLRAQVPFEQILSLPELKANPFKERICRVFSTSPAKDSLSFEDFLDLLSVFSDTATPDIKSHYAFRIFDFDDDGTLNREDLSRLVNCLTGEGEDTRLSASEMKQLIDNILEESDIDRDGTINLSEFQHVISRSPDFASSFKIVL
Sequence of UniProt O75911 (O75911 whole entry, looked up): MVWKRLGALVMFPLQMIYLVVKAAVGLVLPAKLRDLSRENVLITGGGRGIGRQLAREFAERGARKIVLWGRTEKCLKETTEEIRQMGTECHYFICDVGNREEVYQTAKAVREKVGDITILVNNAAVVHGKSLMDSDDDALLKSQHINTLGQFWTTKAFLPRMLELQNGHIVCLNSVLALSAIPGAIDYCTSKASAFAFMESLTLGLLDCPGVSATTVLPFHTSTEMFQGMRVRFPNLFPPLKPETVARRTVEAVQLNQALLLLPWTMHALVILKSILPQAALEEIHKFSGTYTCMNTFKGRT
Sequence of UniProt P57737 (P57737 whole entry, looked up): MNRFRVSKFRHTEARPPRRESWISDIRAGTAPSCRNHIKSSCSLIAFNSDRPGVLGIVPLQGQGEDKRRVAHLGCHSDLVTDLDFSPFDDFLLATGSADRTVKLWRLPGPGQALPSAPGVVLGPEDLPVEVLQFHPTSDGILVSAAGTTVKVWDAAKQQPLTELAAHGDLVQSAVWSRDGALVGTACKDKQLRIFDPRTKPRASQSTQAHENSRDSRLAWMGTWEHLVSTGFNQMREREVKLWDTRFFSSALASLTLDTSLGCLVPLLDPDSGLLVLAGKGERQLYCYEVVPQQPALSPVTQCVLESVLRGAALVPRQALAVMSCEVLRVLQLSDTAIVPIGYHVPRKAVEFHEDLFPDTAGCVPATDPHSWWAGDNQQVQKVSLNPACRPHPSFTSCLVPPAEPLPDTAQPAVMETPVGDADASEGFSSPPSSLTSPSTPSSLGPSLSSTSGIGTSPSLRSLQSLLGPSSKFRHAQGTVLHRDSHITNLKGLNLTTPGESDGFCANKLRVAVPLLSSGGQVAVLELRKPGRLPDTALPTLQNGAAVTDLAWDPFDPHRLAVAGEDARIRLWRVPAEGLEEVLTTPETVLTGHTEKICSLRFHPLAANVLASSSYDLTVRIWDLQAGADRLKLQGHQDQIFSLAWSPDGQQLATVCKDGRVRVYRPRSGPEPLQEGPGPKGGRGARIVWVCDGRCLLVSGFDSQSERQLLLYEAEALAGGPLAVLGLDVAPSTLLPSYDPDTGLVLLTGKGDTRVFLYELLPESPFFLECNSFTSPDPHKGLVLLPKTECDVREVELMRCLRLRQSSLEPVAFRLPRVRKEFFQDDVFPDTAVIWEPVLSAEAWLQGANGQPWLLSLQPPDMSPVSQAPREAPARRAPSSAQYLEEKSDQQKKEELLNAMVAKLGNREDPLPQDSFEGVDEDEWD
Sequence of UniProt Q07973 (Q07973 whole entry, looked up): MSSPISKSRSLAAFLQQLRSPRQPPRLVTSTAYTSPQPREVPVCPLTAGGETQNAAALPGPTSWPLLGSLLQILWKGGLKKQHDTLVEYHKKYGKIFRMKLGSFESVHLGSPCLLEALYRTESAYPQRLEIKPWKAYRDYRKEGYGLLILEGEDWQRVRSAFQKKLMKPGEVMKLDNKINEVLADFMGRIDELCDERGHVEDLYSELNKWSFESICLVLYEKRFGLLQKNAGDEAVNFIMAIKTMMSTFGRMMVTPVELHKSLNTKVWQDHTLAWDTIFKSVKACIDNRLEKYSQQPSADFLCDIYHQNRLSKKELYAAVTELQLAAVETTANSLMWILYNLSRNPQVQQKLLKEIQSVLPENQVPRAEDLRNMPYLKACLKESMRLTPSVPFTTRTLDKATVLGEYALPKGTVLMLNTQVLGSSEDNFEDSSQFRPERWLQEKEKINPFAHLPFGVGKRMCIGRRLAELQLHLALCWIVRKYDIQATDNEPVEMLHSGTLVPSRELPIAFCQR
Sequence of UniProt Q14203 (Q14203 whole entry, looked up): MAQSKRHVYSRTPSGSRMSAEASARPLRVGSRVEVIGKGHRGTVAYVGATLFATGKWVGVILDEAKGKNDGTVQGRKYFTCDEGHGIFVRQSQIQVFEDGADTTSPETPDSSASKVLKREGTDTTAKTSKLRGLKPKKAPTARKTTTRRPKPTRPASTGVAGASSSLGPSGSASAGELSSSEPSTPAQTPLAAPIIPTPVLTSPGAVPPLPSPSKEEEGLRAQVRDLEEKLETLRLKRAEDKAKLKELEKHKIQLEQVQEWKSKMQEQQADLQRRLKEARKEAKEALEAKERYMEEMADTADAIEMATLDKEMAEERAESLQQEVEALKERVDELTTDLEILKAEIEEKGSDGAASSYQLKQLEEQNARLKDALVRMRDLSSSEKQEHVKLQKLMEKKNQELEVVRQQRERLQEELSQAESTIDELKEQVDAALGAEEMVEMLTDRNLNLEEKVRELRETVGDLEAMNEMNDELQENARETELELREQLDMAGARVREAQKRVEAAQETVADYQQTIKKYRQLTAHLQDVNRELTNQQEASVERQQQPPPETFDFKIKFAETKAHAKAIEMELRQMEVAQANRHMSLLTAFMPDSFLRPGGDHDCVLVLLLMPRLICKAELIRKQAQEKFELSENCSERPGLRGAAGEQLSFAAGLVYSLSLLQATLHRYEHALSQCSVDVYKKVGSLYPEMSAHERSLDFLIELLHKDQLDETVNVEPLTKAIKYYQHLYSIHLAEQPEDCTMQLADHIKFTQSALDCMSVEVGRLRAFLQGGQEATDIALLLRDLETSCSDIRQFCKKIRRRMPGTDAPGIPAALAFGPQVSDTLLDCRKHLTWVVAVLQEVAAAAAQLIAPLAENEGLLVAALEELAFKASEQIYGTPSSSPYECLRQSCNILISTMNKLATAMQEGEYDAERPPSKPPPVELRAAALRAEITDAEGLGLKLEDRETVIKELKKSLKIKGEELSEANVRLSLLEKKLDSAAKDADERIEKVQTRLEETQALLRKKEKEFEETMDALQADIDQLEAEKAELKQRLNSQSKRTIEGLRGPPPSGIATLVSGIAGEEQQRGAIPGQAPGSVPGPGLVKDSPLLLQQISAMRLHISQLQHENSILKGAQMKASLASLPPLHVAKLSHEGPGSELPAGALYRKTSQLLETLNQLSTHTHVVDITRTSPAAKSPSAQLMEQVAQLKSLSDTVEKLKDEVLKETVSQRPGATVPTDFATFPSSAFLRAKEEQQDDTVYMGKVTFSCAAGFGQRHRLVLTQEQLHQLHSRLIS
Sequence of UniProt Q6P3S1 (Q6P3S1 whole entry, looked up): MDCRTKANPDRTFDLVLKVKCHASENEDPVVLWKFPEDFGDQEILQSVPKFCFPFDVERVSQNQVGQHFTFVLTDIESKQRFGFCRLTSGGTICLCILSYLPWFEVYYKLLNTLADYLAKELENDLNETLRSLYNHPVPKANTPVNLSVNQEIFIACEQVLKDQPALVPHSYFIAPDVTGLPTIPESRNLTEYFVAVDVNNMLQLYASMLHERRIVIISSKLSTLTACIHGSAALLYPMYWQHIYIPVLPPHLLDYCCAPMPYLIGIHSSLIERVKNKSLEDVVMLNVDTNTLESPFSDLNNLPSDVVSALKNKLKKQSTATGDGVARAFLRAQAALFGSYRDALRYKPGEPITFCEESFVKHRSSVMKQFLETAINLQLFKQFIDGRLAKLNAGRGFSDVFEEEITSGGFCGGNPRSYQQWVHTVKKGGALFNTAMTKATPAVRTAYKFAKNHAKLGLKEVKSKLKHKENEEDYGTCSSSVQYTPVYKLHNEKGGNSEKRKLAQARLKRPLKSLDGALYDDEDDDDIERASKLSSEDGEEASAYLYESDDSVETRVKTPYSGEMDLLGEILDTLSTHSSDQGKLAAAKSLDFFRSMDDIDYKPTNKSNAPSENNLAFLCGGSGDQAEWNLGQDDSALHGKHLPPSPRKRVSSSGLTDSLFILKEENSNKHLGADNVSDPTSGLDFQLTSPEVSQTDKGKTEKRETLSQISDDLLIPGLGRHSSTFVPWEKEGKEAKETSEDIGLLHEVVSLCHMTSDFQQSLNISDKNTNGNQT
Sequence of UniProt Q6ZPD9 (Q6ZPD9 whole entry, looked up): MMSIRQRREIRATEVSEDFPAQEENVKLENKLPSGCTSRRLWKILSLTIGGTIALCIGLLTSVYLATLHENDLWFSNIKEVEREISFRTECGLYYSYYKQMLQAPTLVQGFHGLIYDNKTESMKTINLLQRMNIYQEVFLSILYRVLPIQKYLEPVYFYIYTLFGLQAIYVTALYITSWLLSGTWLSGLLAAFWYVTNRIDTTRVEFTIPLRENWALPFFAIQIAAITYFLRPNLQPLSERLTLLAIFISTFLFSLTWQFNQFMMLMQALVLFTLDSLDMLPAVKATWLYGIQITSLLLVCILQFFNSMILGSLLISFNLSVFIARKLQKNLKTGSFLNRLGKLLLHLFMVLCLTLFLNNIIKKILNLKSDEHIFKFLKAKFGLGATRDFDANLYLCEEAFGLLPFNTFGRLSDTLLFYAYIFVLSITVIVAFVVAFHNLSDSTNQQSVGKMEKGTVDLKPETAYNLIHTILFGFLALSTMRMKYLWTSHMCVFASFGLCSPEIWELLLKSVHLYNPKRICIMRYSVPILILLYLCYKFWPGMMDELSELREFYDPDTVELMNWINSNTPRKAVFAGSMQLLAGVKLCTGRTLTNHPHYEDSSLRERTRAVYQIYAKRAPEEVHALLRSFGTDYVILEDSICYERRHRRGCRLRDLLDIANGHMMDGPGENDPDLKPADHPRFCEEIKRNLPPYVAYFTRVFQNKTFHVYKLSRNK
Sequence of UniProt Q5RI15 (Q5RI15 whole entry, looked up): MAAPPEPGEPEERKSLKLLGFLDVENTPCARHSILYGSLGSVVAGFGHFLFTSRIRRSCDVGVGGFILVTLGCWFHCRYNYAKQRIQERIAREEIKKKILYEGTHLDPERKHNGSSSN
Sequence of UniProt P24311 (P24311 whole entry, looked up): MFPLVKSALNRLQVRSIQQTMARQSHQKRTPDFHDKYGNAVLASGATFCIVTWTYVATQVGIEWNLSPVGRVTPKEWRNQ

Row | Target | log2 fold change (erlotinib) | log2 fold change [1] | log2 fold change [2] | log2 fold change [3] | log2 fold change [4] | log2 fold change [5] | log2 fold change [6] | log2 fold change [7] | log2 fold change [8] | log2 fold change (IRAK-1-4 Inhibitor I)
1 | COX20 isoform 2 (UniProt Q5RI15) | 0.022 | 0.004 | -0.018 | -0.001 | -0.129 | 0.016 | -0.036 | -0.09 | 0.034 | 0.048
2 | CLIP1 isoform 1 (UniProt P30622) | -0.025 | -0.026 | 0.019 | -0.005 | -0.018 | 0.005 | 0.002 | 0 | -0.012 | 0.007
3 | DCTN1 isoform 4 (UniProt Q14203) | -0.021 | -0.166 | 0.065 | -0.109 | – | 0.098 | 0.126 | -0.141 | 0 | 0.02
4 | DENND1B (UniProt Q6P3S1) | -0.08 | 0.153 | -0.13 | 0.04 | 0.19 | 0.019 | 0.007 | – | – | 0.014
5 | COX7B (UniProt P24311) | -0.024 | 0.026 | 0.009 | -0.011 | – | -0.003 | 0.022 | -0.085 | 0.022 | 0.025
6 | DHRS3 (UniProt O75911) | 0.056 | 0.08 | 0.047 | -0.008 | -0.044 | 0.03 | -0.028 | -0.007 | 0.016 | 0.046
7 | CHML (UniProt P26374) | -0.03 | -0.031 | 0.028 | -0.026 | -0.013 | -0.021 | -0.004 | -0.033 | -0.001 | -0.012
8 | DCTN1 (UniProt Q14203) | 0.007 | -0.001 | -0.001 | -0.001 | 0.019 | -0.001 | -0.023 | 0 | -0.003 | -0.005
9 | CSNK1E (UniProt P49674) | -0.003 | 0.006 | 0.161 | 0.047 | 0.018 | 0.297 (active) | 0.345 (active) | -0.056 | 0.009 | -0.032
10 | DCP2 (UniProt Q8IU60) | 0.005 | 0.039 | -0.029 | -0.064 | -0.037 | -0.007 | 0.001 | 0.025 | -0.014 | -0.017
11 | CIB1 (UniProt Q99828) | -0.039 | 0.126 | 0.013 | 0.042 | -0.227 | 0.023 | 0.02 | 0.045 | 0.073 | 0.026
12 | CORO7 isoform 3 (UniProt P57737) | 0.035 | -0.009 | -0.079 | 0.013 | 0 | 0.016 | -0.016 | 0.009 | 0.026 | -0.04
13 | DPY19L3 (UniProt Q6ZPD9) | -0.131 | 0.007 | -0.097 | 0.101 | 0.211 | – | -0.2 | 0.005 | 0.008 | –
14 | CYP24A1 (UniProt Q07973) | 0.015 | 0.058 | 0.148 | -0.09 | -0.083 | -0.008 | -0.135 | -0.05 | -0.011 | 0.07
15 | CUL1 (UniProt Q13616) | -0.011 | 0.006 | 0.026 | 0.01 | 0.009 | -0.011 | 0.017 | 0 | -0.006 | -0.013
16 | DNAH5 (UniProt Q8TE73) | -0.006 | -0.008 | 0 | -0.024 | 0.015 | 0.004 | -0.056 | – | – | -0.015
17 | CSDE1 isoform 3 (UniProt O75534) | – | – | – | – | 0.13 | 0.027 | – | – | – | -0.011
18 | CSNK1D (UniProt P48730) | – | -0.32 | – | -0.06 | 0.039 | 0.124 | 0.415 (active) | -0.031 | 0.013 | -0.048
19 | DONSON (UniProt Q9NYP3) | 0 | – | 0.051 | – | 0.014 | 0.06 | – | – | – | -0.021
20 | CLIP1, A0A3B3ITA2 | – | 0.025 | – | 0.004 | – | -0.039 | -0.103 | – | – | 0.121
